The record followed here is PubChem BioAssay (NCATS).

Assay [1] in a line: S16 Schwann cell PMP22 intronic element firefly luciferase assay (AID 624032). Also: nearly all actives have a fitted effect of over 30% in size. Also: potency is read from the fitted curve at half-maximal effect. In short, it runs like this: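 Luciferase reporter of PMP22 intronic-element expression in stably transfected S16 rat Schwann cells, read by ONE-Glo luminescence after 24 h compound exposure at 37 C. Activity scaled between DMSO (0%) and positive-control PTC124; concentration-effect curves quality-classified.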

The nature of assay [2]: S16 Schwann cell PMP22 intronic element beta-lactamase assay (AID 624044; calls by dose curve; also: nearly all actives have a fitted effect of over 15% in size). A digest of the protocol:
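Beta-lactamase reporter under a PMP22 intronic regulatory element in stable S16 rat Schwann cells; 24 h compound exposure. 460 nm blue signal normalized between DMSO (0%) and potassium clavulanate, with 535 nm FRET tracking viability; curves classed by r2 and response.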

A short description of assay [3]: qHTS assay for small molecule agonists of the antioxidant response element (ARE) signaling pathway (AID 651741; active = well fitted activation curve with a large enough effect in the signal ratio; the % refers to the signal ratio). A digest of the protocol:
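Beta-lactamase reporter under ARE control in HepG2 cells, 2,000 per well, was induced by 16 h compound treatment at 37 C. Read-out was fluorescence from LiveBLAzer B/G FRET substrate after 2 h at room temperature.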

A short description of assay [4]: qHTS assay for small molecule activators of the nuclear factor-kappa B (NF-kB) signaling pathway (AID 651749; active = well fitted activation curve with a large enough effect in the signal ratio; the % refers to the signal ratio; also: series mostly up to about 77 µM). As to conditions: NF-kB-bla ME-180 cells, beta-lactamase FRET ratio, 16 h; active compounds read high. A digest of the protocol: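 Activation measured after 16 hr compound treatment at 37C, 5% CO2, of 2,000 ME-180 cells/well stably expressing an NF-kB response element–driven beta-lactamase reporter, via FRET-disruption fluorescence.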
In general terms: In qHTS, concentration-response curves come from the screen itself.

The nature of assay [5]: qHTS assay for small molecule disruptors of the mitochondrial membrane potential - 1 hr assay (AID 651754; calls by dose curve; also: nearly all actives have a fitted effect of over 35% in size). A digest of the protocol:
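Loss of mitochondrial potential shifts the cationic dye from red mitochondrial aggregates to green cytoplasmic monomers. Cells (HepG2) are treated with compound for 1 hr before a 30 min dye incubation at 37C.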

Assay [6] can be described thus: qHTS assay for small molecule disruptors of the mitochondrial membrane potential - 5 hr assay (AID 651755; calls by dose curve; also: nearly all actives have a fitted effect of over 40% in size). In short, it runs like this: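 Membrane-potential dye readout: red aggregate (540 ex/590 em) versus green monomer (490 ex/535 em) fluorescence after 30 min dye loading, following 5 hr compound exposure at 37C of overnight-plated HepG2 cells.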
Assay [7] in a line: qHTS assay for environmental chemicals that activate the Aryl hydrocarbon Receptor (AhR) signaling pathway (AID 651777). Also: nearly all actives have a fitted effect of over 15% in size. The following applies: 1A2-DRE human hepatoma cells, luciferase, 24 h; active compounds read high. A digest of the protocol: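 Induction of CYP1A2 transcription through AhR is detected by luciferase in 1A2-DRE hepatoma cells. Compounds or DMSO act for 24 hr at 37 C before a 30 min One-Glo step at room temperature.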

The target of assay [8] is Peroxisome proliferator-activated receptor alpha (Homo sapiens) (UniProt Q07869). Kind of assay: qHTS assay for small molecule agonists of the peroxisome proliferator-activated receptor alpha (PPARalpha) signaling pathway (AID 651778). As to conditions: PathHunter PPARalpha complementation, chemiluminescence, 6 h; active compounds read high. In short, it runs like this: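 Chemiluminescence from complemented enzyme reported PPARalpha activation in cells after 6 hr of compound treatment at 37 C. The detection reagent was incubated for 60 min at room temperature, and compounds were scored as agonists.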

In assay [9] the target is Nuclear receptor ROR-gamma (Homo sapiens) (UniProt P51449). The experiment in a line: qHTS assay for small molecule antagonists of the retinoid-related orphan receptor gamma (ROR-gamma) signaling pathway (AID 651802).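 Also: CHO cells with doxycycline-induced ROR-gamma expression; series mostly up to about 92 µM; nearly all actives have a fitted effect of over 60% in size.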 A digest of the protocol: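 Steps: cells dispensed; compound or DMSO transferred by pin tool; doxycycline added to induce the ROR response element-driven luciferase; plates held 16hr at 37C; ONE-Glo added and luminescence measured.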

Assay [10] is described as follows: qHTS assay to identify small molecules that stimulate interleukin-8 (IL-8) secretion (AID 651758; active = well fitted activation curve with a large enough effect in the signal ratio; the % refers to the signal ratio). A digest of the protocol: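 Secreted IL-8 measured homogeneously by TR-FRET (two labelled anti-IL-8 antibodies, 1-3 h at room temperature) after a 16 h, 37 C compound treatment of THP-1 cells at 2000 cells/well.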

The structures appear in SMILES notation. “And” between values parts separate entries of the source, which are not always exact repeats. Identical values can stand only once. Values without a mark were called inactive. Records with an inconclusive call do not appear. Entries that show only a call come without a potency. The source made the active and inactive calls. Unless noted, calls follow the shape of the dose curve; as a rule, active = well fitted curve in the direction sought with a large enough effect; inconclusive = small, poorly fitted or top-dose-only effect, or another doubt; inactive = no such curve, though single readings can be large; an effect the other way counts as inactive or inconclusive.

Sequence of Nuclear receptor ROR-gamma (Homo sapiens) (P51449 whole entry, looked up): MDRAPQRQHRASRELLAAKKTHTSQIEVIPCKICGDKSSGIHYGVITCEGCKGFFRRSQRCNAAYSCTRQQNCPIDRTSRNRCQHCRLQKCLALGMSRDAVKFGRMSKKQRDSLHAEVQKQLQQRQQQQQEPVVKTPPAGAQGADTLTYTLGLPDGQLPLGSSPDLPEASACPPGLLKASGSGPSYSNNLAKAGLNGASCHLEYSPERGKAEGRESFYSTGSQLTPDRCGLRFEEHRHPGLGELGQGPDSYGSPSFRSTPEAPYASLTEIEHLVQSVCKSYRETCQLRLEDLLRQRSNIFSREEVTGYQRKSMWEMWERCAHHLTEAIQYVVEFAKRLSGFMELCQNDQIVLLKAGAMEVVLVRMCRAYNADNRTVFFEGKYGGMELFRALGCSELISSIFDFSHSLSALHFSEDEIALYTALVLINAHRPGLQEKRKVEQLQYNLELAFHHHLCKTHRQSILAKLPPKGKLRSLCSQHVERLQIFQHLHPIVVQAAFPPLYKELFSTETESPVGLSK
Sequence of Peroxisome proliferator-activated receptor alpha (Homo sapiens) (Q07869 whole entry, looked up): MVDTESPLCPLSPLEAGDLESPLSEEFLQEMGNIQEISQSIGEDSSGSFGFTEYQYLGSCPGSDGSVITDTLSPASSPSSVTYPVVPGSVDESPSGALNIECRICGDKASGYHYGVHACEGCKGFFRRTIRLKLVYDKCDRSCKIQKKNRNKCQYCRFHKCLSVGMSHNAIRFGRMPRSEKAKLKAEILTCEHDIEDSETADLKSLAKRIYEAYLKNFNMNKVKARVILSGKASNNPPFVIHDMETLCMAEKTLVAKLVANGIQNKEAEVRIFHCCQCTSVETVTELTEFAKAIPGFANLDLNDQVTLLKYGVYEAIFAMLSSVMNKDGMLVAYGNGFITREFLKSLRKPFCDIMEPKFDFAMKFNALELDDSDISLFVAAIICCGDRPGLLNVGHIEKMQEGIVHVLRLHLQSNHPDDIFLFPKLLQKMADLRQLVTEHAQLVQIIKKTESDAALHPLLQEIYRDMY

Take `CC(O)CCCCn1c(=O)c2c(ncn2C)n(C)c1=O` (stereo not drawn): the Potency result in [1] is “inactive”. For the same molecule, in assay [2], the outcome was inactive.

Turning to `CCOc1cc(NC(C)=O)ccc1C(=O)OC`, the Potency entry in assay [1] was “inactive”. In addition, the molecule was classed as inactive in assay [2].

As for `CCS(=O)(=O)CCn1c([N+](=O)[O-])cnc1C`, the Potency result in [1] was “inactive”. Moreover, in assay [2], the molecule was called inactive.

As for `O=S1(=O)OC(c2ccc(O)cc2)(c2ccc(O)cc2)c2ccccc21`, the Potency in [1] was 10.2 µM (active). Further, the result in assay [2] was inactive.

For `COc1ccc(NS(=O)(=O)c2ccc(N)cc2)nn1`, in assay [1], the Potency result was “inactive”. For the same molecule, the molecule was classed as inactive in assay [2].

For `NC(=O)CC[C@@H](N)C(=O)O`, the Potency entry in assay [1] was “inactive”. Further, in assay [2], the molecule was classed as inactive.

With `N[C@@H](Cc1ccc(O)cc1)C(=O)O`, the Potency entry in [1] is “inactive”. Moreover, the outcome in [2] was inactive.

Regarding `CCCCCCCCCCCCCCCCC(C(=O)O)C(O)(CC(=O)O)C(=O)O` (stereo not drawn), in assay [1], the Potency result is “inactive”. Besides, the molecule was classed as inactive in [2].

`O=C(Cn1ccnc1[N+](=O)[O-])NCc1ccccc1`: the Potency entry in assay [1] was “inactive”. Besides, the result in assay [2] was inactive.

As for `Nc1ccc(C(=O)Oc2ccccc2)c(O)c1`, the Potency entry in assay [1] is “inactive”. Besides, the molecule was classed as inactive in assay [2].

In the case of `CCCCCCCCCCCCCCCCN`, the Potency entry in assay [1] was “inactive”. For the same molecule, the molecule was classed as inactive in [2].

Regarding `COc1ccc2cc(CCC(C)=O)ccc2c1`, the Potency result in [1] is “inactive”. Besides, the result in [2] was inactive.

For `CCCCC1(COC(=O)CCC(=O)O)C(=O)N(c2ccccc2)N(c2ccccc2)C1=O`, the Potency result in [1] is “inactive”. The call in assay [2] was inactive.

As for `CCN(CC)CC1CCCCN1CC(=O)N1c2ccccc2C(=O)Nc2cccnc21` (stereo not drawn), the Potency entry in [1] is “inactive”. Besides, the call in [2] was inactive.

As for `CC(C)(C)C(=O)OCOC(=O)[C@@H]1N2C(=O)[C@@H](NC(=O)[C@H](N)c3ccccc3)[C@H]2SC1(C)C`, the Potency result in assay [1] was “inactive”. Besides, the result in assay [2] was inactive.

As for `CC(=O)Oc1cccc(O)c1`, the Potency entry in assay [1] is “inactive”. Moreover, in assay [2], the molecule was called inactive.

As to `COc1ccccc1Oc1c(NS(=O)(=O)c2ccc(C(C)(C)C)cc2)nc(-c2ncccn2)nc1OCCO`, the Potency result in assay [1] is “inactive”. Moreover, the outcome in assay [2] was inactive.

Turning to `CCOC(=O)c1cccnc1`, the Potency result in [1] was “inactive”. Also, the outcome in assay [2] was inactive.

As for `Cc1c(N(C)C)c(=O)n(-c2ccccc2)n1C`, the Potency entry in [1], in assay [3], in assay [5] and in [6] was “inactive” in each case. For the same molecule, the molecule was called inactive in assay [2] and in assay [9]. Further, the activation in assay [4] was 1.01% and 2.73%; in assay [7] it was -1.03% and 1.07%. In addition, the max response in [8] was -3.72% and 2.35%.

As to `Cc1ccccc1N=Nc1ccc(N=Nc2c(O)ccc3ccccc23)c(C)c1`, the Potency entry in assay [1] is “inactive”. The molecule was called inactive in assay [2].

On to `O=C1c2ccccc2C(=O)C1c1ccc(Br)cc1`, for which the Potency result in [1] was “inactive”. Moreover, in assay [2], the result was inactive.

For `CCCNC(C)(C)COC(=O)c1ccccc1`, the Potency entry in assay [1] was “inactive”. For the same molecule, in assay [2], the call was inactive.

For the molecule `CCc1nnc(NS(=O)(=O)c2ccc(N)cc2)s1`, the Potency entry in [1] was “inactive”. The result in assay [2] was inactive.

On to `CC(C)=CCC/C(C)=C/CO`, for which the Potency entry in assay [1] and in assay [3] was “inactive” each time. The outcome in assay [2] was inactive. Further, the activation is -0.602% in [4] and -0.426% in assay [7]. The max response in [8] was -2.93%.

For the molecule `NC(=O)c1ccc([N+](=O)[O-])cc1Cl`, the Potency result in assay [1] was “inactive”. The molecule was classed as inactive in assay [2].

On to `CCCOC(=O)c1ccc(N)cc1`, for which, in [1], the Potency entry is “inactive”. Further, in assay [2], the molecule was classed as inactive.

For the molecule `NCc1ccc(S(N)(=O)=O)cc1`, the Potency entry in assay [1] was “inactive”. Further, in [2], the call was inactive.

As to `Nc1ccc(S(=O)(=O)c2ccc(N)cc2)cc1`, the Potency result in assay [1], in assay [3], in assay [5] and in [6] was “inactive” in each case. For the same molecule, the molecule was classed as inactive in assay [2] and in [9]. Also, the activation was 2.3% and -6.03% in assay [4]; -1.52% and 0.0487% in assay [7]. For the same molecule, the max response in assay [8] was -8.33% and -0.873%.

For `CCN1CC(CCN2CCOCC2)C(c2ccccc2)(c2ccccc2)C1=O` (stereo not drawn), in assay [1], the Potency result was “inactive”. Besides, in [2], the outcome was inactive.

As to `CN1CCCN=C1COC(=O)C(O)(c1ccccc1)C1CCCCC1` (stereo not drawn), the Potency entry in assay [1] was “inactive”. For the same molecule, the result in [2] was inactive.

As for `NC(N)=NS(=O)(=O)c1ccc(N)cc1`, the Potency entry in assay [1] was “inactive”. Besides, in assay [2], the outcome was inactive.

As to `O=C(CN1CCNCC1)NC1CCCCC1`, the Potency result in assay [1] is “inactive”. The outcome in assay [2] was inactive.

`O=C(OOC(=O)c1ccccc1)c1ccccc1`: the Potency entry in assay [1] and in assay [3] was “inactive” in each case. Further, the activation in [7] is 2.82%. Besides, in [8], the max response was -3.46%.

Regarding `CC1CC(OC(=O)c2ccccc2O)CC(C)(C)C1` (stereo not drawn), the Potency entry in [1], in assay [5] and in assay [6] was “inactive” in each case. The molecule was called inactive in assay [2]. The activation is -1.08% in [4] and 2.34% in assay [7]. In assay [8], the max response was -1.84%.

With `CCCC(O)C(CC)CO` (stereo not drawn), the Potency entry in assay [1] and in assay [3] was “inactive” in each case. Moreover, the activation is 0.969% in assay [4] and 0.804% in [7]. In addition, the call in assay [10] and in assay [9] was inactive. In assay [8], the max response is -4.25%.

For the molecule `O=C(c1ccccc1)C(O)c1ccccc1` (stereo not drawn), the Potency result in assay [1] and in assay [3] was “inactive” each time. Moreover, the activation was -2.35% and -0.255% in assay [4]; -1.25% and 2.53% in [7]. The max response in [8] is -1.85% and -1.14%. The outcome in assay [9] was inactive.

For the molecule `CC(=O)OCC(COC(C)=O)OC(C)=O`, the Potency result in assay [1] and in assay [3] was “inactive” throughout. In addition, the activation in assay [4] is 0.2% and 0.487%; in assay [7] it was 1.18% and -0.878%. Also, the molecule was classed as inactive in [10] and in [9]. Moreover, the max response in assay [8] is 0.869% and -1.48%.

In the case of `OC[C@@H](O)[C@@H](O)[C@H](O)[C@H](O)CO`, the Potency result in assay [1] was “inactive”. The activation was -2.19% in assay [4] and -0.115% in assay [7]. Further, the max response in assay [8] was -1.72%.

As to `CCCCCC(N)=O`, the Potency in assay [1] was 14.4 µM (active). In [3], the Potency entry was “inactive”. Moreover, the activation in assay [4] was 0.129%; in assay [7] it was -0.0681%. Also, the max response in assay [8] is -2.19%. For the same molecule, the molecule was classed as inactive in assay [9].
